# Residue numbers refer to the chain shown, from its start.
# Experiments:
# Assay in all cases: PBM; 200 nM protein, PBS
# Details in all cases: dsDNA, one strand shown
# [1] = target: T1, VENTX (Homo sapiens, UniProt O95231 78-163, R121Q)
# T1 sequence: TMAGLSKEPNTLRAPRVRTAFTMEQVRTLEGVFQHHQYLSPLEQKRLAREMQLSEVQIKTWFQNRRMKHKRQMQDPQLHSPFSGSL
# [2] = target: HOXC9 (Homo sapiens, UniProt P31274 178-260, K195R)
# [3] = target: T2, VENTX (Homo sapiens, UniProt O95231 78-163)
# T2 sequence: T1 sequence with Q44R
# [4] = target: T3, VENTX (Homo sapiens, UniProt O95231 78-163, Y115F)
# T3 sequence: T1 sequence with Y38F, Q44R
# [5] = target: HOXB6 (Homo sapiens, UniProt P17509 132-218, K202E)
# [6] = target: HOXC9 (Homo sapiens, UniProt P31274 178-260)
# [7] = target: HOXC9 (Homo sapiens, UniProt P31274 178-260, R193K)
# [8] = target: VAX1 (Homo sapiens, UniProt Q5SQQ9 86-172)
# [9] = target: HOXC9 (Homo sapiens, UniProt P31274 178-260, R222W)
# [10] = target: VAX1 (Homo sapiens, UniProt Q5SQQ9 86-172, T142I)
# [11] = target: VAX1 (Homo sapiens, UniProt Q5SQQ9 86-172, K157R)
# [12] = target: HOXB6 (Homo sapiens, UniProt P17509 132-218)
# [13] = target: HOXB9 (Homo sapiens, UniProt P17482 171-250, T197M)
# [14] = target: HOXA4 (Homo sapiens, UniProt Q00056 201-287, W262R)
# [15] = target: HOXA7 (Homo sapiens, UniProt P31268 116-202)
# [16] = target: HOXA2 (Homo sapiens, UniProt O43364 129-215, R185T)
# [17] = target: HOXA4 (Homo sapiens, UniProt Q00056 201-287, R217L)
# [18] = target: HOXB9 (Homo sapiens, UniProt P17482 171-250)
# [19] = target: HOXA2 (Homo sapiens, UniProt O43364 129-215, R185K)
# [20] = target: HOXA4 (Homo sapiens, UniProt Q00056 201-287)
# [21] = target: HOXC10 (Homo sapiens, UniProt Q9NYD6 254-340, K271E)
# [22] = target: HOXB9 (Homo sapiens, UniProt P17482 171-250, R186Q)
# [23] = target: HOXA2 (Homo sapiens, UniProt O43364 129-215, Y150S)
# [24] = target: HOXA7 (Homo sapiens, UniProt P31268 116-202, W177C)
# [25] = target: HOXA4 (Homo sapiens, UniProt Q00056 201-287, W262F)
# [26] = target: HOXA2 (Homo sapiens, UniProt O43364 129-215)
# [27] = target: MSX2 (Homo sapiens, UniProt P35548 130-214, R199I)
# [28] = target: MSX2 (Homo sapiens, UniProt P35548 130-214)
# [29] = target: PROP1 (Homo sapiens, UniProt O75360 56-141)
# [30] = target: PROP1 (Homo sapiens, UniProt O75360 56-141, R99H)
# [31] = target: PROP1 (Homo sapiens, UniProt O75360 56-141, F88S)
# [32] = target: MSX2 (Homo sapiens, UniProt P35548 130-214, F161Y)
# [33] = target: HOXC10 (Homo sapiens, UniProt Q9NYD6 254-340)
# [34] = target: PITX2 (Homo sapiens, UniProt Q99697 72-157)
# HOXB6 (Homo sapiens, UniProt P17509 132-218, K202E), sequence (P17509 132-218 K202E): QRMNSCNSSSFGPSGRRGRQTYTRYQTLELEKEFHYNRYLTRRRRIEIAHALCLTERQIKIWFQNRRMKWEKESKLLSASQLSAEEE
# HOXB6 (Homo sapiens, UniProt P17509 132-218), sequence (P17509 132-218): as the sequence (P17509 132-218 K202E) above, with E71K counted along it
# HOXC9 (Homo sapiens, UniProt P31274 178-260), sequence (P31274 178-260): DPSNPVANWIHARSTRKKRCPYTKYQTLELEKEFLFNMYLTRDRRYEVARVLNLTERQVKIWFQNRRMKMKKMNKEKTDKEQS
# HOXC9 (Homo sapiens, UniProt P31274 178-260, R222W), sequence (P31274 178-260 R222W): as the sequence (P31274 178-260) above, with R45W counted along it
# HOXA2 (Homo sapiens, UniProt O43364 129-215, R185T), sequence (O43364 129-215 R185T): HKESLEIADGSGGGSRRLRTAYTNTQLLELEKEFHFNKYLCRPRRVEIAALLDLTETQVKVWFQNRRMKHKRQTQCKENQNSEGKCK
# HOXA2 (Homo sapiens, UniProt O43364 129-215, Y150S), sequence (O43364 129-215 Y150S): as the sequence (O43364 129-215 R185T) above, with Y22S, T57R counted along it
# HOXC9 (Homo sapiens, UniProt P31274 178-260, R193K), sequence (P31274 178-260 R193K): as the sequence (P31274 178-260) above, with R16K counted along it
# HOXA2 (Homo sapiens, UniProt O43364 129-215, R185K), sequence (O43364 129-215 R185K): as the sequence (O43364 129-215 R185T) above, with T57K counted along it
# HOXA7 (Homo sapiens, UniProt P31268 116-202), sequence (P31268 116-202): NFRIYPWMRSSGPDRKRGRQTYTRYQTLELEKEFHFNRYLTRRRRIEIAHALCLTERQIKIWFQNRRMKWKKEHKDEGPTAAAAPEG
# HOXB9 (Homo sapiens, UniProt P17482 171-250, R186Q), sequence (P17482 171-250 R186Q): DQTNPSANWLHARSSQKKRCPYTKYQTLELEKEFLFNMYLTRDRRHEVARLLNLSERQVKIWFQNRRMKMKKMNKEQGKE
# HOXA2 (Homo sapiens, UniProt O43364 129-215), sequence (O43364 129-215): as the sequence (O43364 129-215 R185T) above, with T57R counted along it
# HOXC10 (Homo sapiens, UniProt Q9NYD6 254-340, K271E), sequence (Q9NYD6 254-340 K271E): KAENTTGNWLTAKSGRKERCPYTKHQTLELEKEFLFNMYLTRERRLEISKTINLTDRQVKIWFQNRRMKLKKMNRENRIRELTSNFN
# HOXC9 (Homo sapiens, UniProt P31274 178-260, K195R), sequence (P31274 178-260 K195R): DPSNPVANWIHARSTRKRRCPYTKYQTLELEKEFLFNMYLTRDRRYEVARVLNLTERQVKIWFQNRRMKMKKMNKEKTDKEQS
# HOXB9 (Homo sapiens, UniProt P17482 171-250, T197M), sequence (P17482 171-250 T197M): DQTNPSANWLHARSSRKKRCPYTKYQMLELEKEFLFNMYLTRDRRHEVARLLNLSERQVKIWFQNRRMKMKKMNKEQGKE
# HOXB9 (Homo sapiens, UniProt P17482 171-250), sequence (P17482 171-250): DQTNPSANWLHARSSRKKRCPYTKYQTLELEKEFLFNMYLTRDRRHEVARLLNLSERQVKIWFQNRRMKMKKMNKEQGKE
# HOXA7 (Homo sapiens, UniProt P31268 116-202, W177C), sequence (P31268 116-202 W177C): as the sequence (P31268 116-202) above, with W62C counted along it
# PROP1 (Homo sapiens, UniProt O75360 56-141, F88S), sequence (O75360 56-141 F88S): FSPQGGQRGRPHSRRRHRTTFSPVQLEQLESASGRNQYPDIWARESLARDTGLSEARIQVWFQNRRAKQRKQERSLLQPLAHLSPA
# HOXA4 (Homo sapiens, UniProt Q00056 201-287, W262F), sequence (Q00056 201-287 W262F): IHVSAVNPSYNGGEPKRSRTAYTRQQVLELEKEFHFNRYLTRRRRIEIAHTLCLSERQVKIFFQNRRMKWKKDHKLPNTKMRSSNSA
# HOXA4 (Homo sapiens, UniProt Q00056 201-287), sequence (Q00056 201-287): as the sequence (Q00056 201-287 W262F) above, with F62W counted along it
# MSX2 (Homo sapiens, UniProt P35548 130-214, R199I), sequence (P35548 130-214 R199I): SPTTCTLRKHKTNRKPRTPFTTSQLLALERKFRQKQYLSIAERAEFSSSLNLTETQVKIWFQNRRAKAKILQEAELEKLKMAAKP
# VAX1 (Homo sapiens, UniProt Q5SQQ9 86-172, T142I), sequence (Q5SQQ9 86-172 T142I): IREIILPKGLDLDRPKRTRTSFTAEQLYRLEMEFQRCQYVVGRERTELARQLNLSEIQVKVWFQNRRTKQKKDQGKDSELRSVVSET
# PROP1 (Homo sapiens, UniProt O75360 56-141, R99H), sequence (O75360 56-141 R99H): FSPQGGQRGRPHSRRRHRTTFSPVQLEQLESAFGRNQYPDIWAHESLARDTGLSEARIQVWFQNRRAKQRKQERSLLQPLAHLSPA
# VAX1 (Homo sapiens, UniProt Q5SQQ9 86-172), sequence (Q5SQQ9 86-172): as the sequence (Q5SQQ9 86-172 T142I) above, with I57T counted along it
# VAX1 (Homo sapiens, UniProt Q5SQQ9 86-172, K157R), sequence (Q5SQQ9 86-172 K157R): as the sequence (Q5SQQ9 86-172 T142I) above, with I57T, K72R counted along it
# HOXA4 (Homo sapiens, UniProt Q00056 201-287, W262R), sequence (Q00056 201-287 W262R): as the sequence (Q00056 201-287 W262F) above, with F62R counted along it
# MSX2 (Homo sapiens, UniProt P35548 130-214), sequence (P35548 130-214): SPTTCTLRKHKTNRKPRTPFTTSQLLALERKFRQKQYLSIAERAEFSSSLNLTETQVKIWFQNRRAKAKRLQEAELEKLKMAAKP
# PROP1 (Homo sapiens, UniProt O75360 56-141), sequence (O75360 56-141): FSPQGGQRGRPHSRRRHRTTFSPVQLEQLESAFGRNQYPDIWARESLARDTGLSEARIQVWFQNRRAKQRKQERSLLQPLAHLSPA
# HOXA4 (Homo sapiens, UniProt Q00056 201-287, R217L), sequence (Q00056 201-287 R217L): as the sequence (Q00056 201-287 W262F) above, with R17L, F62W counted along it
# HOXC10 (Homo sapiens, UniProt Q9NYD6 254-340), sequence (Q9NYD6 254-340): as the sequence (Q9NYD6 254-340 K271E) above, with E18K counted along it
# MSX2 (Homo sapiens, UniProt P35548 130-214, F161Y), sequence (P35548 130-214 F161Y): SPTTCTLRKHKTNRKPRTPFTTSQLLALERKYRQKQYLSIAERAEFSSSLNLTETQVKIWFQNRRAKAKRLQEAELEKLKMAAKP
sequence,measurement,setting,value
GGGGTACC,binding signal,[1],"8.08 upbm affinity estimate (log intensity, higher = more binding, comparable within an allelic series)"
same,binding signal,[2],"9.78 upbm affinity estimate (log intensity, higher = more binding, comparable within an allelic series)"
same,binding signal,[3],"8.11 upbm affinity estimate (log intensity, higher = more binding, comparable within an allelic series)"
same,binding signal,[4],"7.99 upbm affinity estimate (log intensity, higher = more binding, comparable within an allelic series)"
same,binding signal,[5],"9.07 upbm affinity estimate (log intensity, higher = more binding, comparable within an allelic series)"
same,binding signal,[6],"9.67 upbm affinity estimate (log intensity, higher = more binding, comparable within an allelic series)"
same,binding signal,[7],"9.47 upbm affinity estimate (log intensity, higher = more binding, comparable within an allelic series)"
same,binding signal,[8],"7.1 upbm affinity estimate (log intensity, higher = more binding, comparable within an allelic series)"
same,binding signal,[9],"9.69 upbm affinity estimate (log intensity, higher = more binding, comparable within an allelic series)"
same,binding signal,[10],"7.26 upbm affinity estimate (log intensity, higher = more binding, comparable within an allelic series)"
same,binding signal,[11],"7.1 upbm affinity estimate (log intensity, higher = more binding, comparable within an allelic series)"
same,binding signal,[12],"9.04 upbm affinity estimate (log intensity, higher = more binding, comparable within an allelic series)"
CCATTAAC,binding signal,[1],"12.1 upbm affinity estimate (log intensity, higher = more binding, comparable within an allelic series)"
same,binding signal,[13],"9.99 upbm affinity estimate (log intensity, higher = more binding, comparable within an allelic series)"
same,binding signal,[14],"10.6 upbm affinity estimate (log intensity, higher = more binding, comparable within an allelic series)"
same,binding signal,[2],"12.7 upbm affinity estimate (log intensity, higher = more binding, comparable within an allelic series)"
same,binding signal,[3],"12.6 upbm affinity estimate (log intensity, higher = more binding, comparable within an allelic series)"
same,binding signal,[15],"11.5 upbm affinity estimate (log intensity, higher = more binding, comparable within an allelic series)"
same,binding signal,[4],"11.7 upbm affinity estimate (log intensity, higher = more binding, comparable within an allelic series)"
same,binding signal,[5],"10.1 upbm affinity estimate (log intensity, higher = more binding, comparable within an allelic series)"
same,binding signal,[16],"12.1 upbm affinity estimate (log intensity, higher = more binding, comparable within an allelic series)"
same,binding signal,[17],"12 upbm affinity estimate (log intensity, higher = more binding, comparable within an allelic series)"
same,binding signal,[18],"11.7 upbm affinity estimate (log intensity, higher = more binding, comparable within an allelic series)"
same,binding signal,[6],"12.7 upbm affinity estimate (log intensity, higher = more binding, comparable within an allelic series)"
same,binding signal,[7],"12.7 upbm affinity estimate (log intensity, higher = more binding, comparable within an allelic series)"
same,binding signal,[19],"13.1 upbm affinity estimate (log intensity, higher = more binding, comparable within an allelic series)"
same,binding signal,[20],"13.8 upbm affinity estimate (log intensity, higher = more binding, comparable within an allelic series)"
same,binding signal,[21],"11.9 upbm affinity estimate (log intensity, higher = more binding, comparable within an allelic series)"
same,binding signal,[22],"11.6 upbm affinity estimate (log intensity, higher = more binding, comparable within an allelic series)"
same,binding signal,[9],"11 upbm affinity estimate (log intensity, higher = more binding, comparable within an allelic series)"
same,binding signal,[23],"10.7 upbm affinity estimate (log intensity, higher = more binding, comparable within an allelic series)"
same,binding signal,[24],"8.86 upbm affinity estimate (log intensity, higher = more binding, comparable within an allelic series)"
same,binding signal,[25],"11.5 upbm affinity estimate (log intensity, higher = more binding, comparable within an allelic series)"
same,binding signal,[26],"12 upbm affinity estimate (log intensity, higher = more binding, comparable within an allelic series)"
same,binding signal,[12],"12 upbm affinity estimate (log intensity, higher = more binding, comparable within an allelic series)"
CCTCGTTA,binding signal,[1],"10.3 upbm affinity estimate (log intensity, higher = more binding, comparable within an allelic series)"
CCCGGACG,binding signal,[1],"7.96 upbm affinity estimate (log intensity, higher = more binding, comparable within an allelic series)"
same,binding signal,[13],"8.39 upbm affinity estimate (log intensity, higher = more binding, comparable within an allelic series)"
same,binding signal,[3],"7.88 upbm affinity estimate (log intensity, higher = more binding, comparable within an allelic series)"
same,binding signal,[15],"8.42 upbm affinity estimate (log intensity, higher = more binding, comparable within an allelic series)"
same,binding signal,[4],"8.04 upbm affinity estimate (log intensity, higher = more binding, comparable within an allelic series)"
same,binding signal,[18],"8.49 upbm affinity estimate (log intensity, higher = more binding, comparable within an allelic series)"
same,binding signal,[27],"9.41 upbm affinity estimate (log intensity, higher = more binding, comparable within an allelic series)"
same,binding signal,[28],"9.27 upbm affinity estimate (log intensity, higher = more binding, comparable within an allelic series)"
same,binding signal,[29],"6.37 upbm affinity estimate (log intensity, higher = more binding, comparable within an allelic series)"
same,binding signal,[30],"6.67 upbm affinity estimate (log intensity, higher = more binding, comparable within an allelic series)"
same,binding signal,[22],"8.54 upbm affinity estimate (log intensity, higher = more binding, comparable within an allelic series)"
same,binding signal,[31],"6.37 upbm affinity estimate (log intensity, higher = more binding, comparable within an allelic series)"
same,binding signal,[32],"9.4 upbm affinity estimate (log intensity, higher = more binding, comparable within an allelic series)"
same,binding signal,[24],"8.37 upbm affinity estimate (log intensity, higher = more binding, comparable within an allelic series)"
CGAGACCG,binding signal,[1],"8.25 upbm affinity estimate (log intensity, higher = more binding, comparable within an allelic series)"
same,binding signal,[3],"8.39 upbm affinity estimate (log intensity, higher = more binding, comparable within an allelic series)"
same,binding signal,[4],"8.28 upbm affinity estimate (log intensity, higher = more binding, comparable within an allelic series)"
AGGGGGCG,binding signal,[1],"8.25 upbm affinity estimate (log intensity, higher = more binding, comparable within an allelic series)"
same,binding signal,[3],"8.25 upbm affinity estimate (log intensity, higher = more binding, comparable within an allelic series)"
same,binding signal,[33],"10 upbm affinity estimate (log intensity, higher = more binding, comparable within an allelic series)"
same,binding signal,[4],"8.23 upbm affinity estimate (log intensity, higher = more binding, comparable within an allelic series)"
same,binding signal,[5],"9 upbm affinity estimate (log intensity, higher = more binding, comparable within an allelic series)"
same,binding signal,[16],"7.3 upbm affinity estimate (log intensity, higher = more binding, comparable within an allelic series)"
same,binding signal,[34],"8.12 upbm affinity estimate (log intensity, higher = more binding, comparable within an allelic series)"
same,binding signal,[19],"10.2 upbm affinity estimate (log intensity, higher = more binding, comparable within an allelic series)"
same,binding signal,[21],"9.95 upbm affinity estimate (log intensity, higher = more binding, comparable within an allelic series)"
same,binding signal,[23],"10.3 upbm affinity estimate (log intensity, higher = more binding, comparable within an allelic series)"
same,binding signal,[26],"7.28 upbm affinity estimate (log intensity, higher = more binding, comparable within an allelic series)"
same,binding signal,[12],"8.93 upbm affinity estimate (log intensity, higher = more binding, comparable within an allelic series)"
GCCAGGCA,binding signal,[1],"8.27 upbm affinity estimate (log intensity, higher = more binding, comparable within an allelic series)"
same,binding signal,[3],"8.55 upbm affinity estimate (log intensity, higher = more binding, comparable within an allelic series)"
same,binding signal,[4],"8.35 upbm affinity estimate (log intensity, higher = more binding, comparable within an allelic series)"
CCATTAGG,binding signal,[1],"11.7 upbm affinity estimate (log intensity, higher = more binding, comparable within an allelic series)"
same,binding signal,[3],"12.4 upbm affinity estimate (log intensity, higher = more binding, comparable within an allelic series)"
same,binding signal,[4],"11.4 upbm affinity estimate (log intensity, higher = more binding, comparable within an allelic series)"
